# According to PubChem BioAssay (Tox21):
# Values without a mark were called inactive. Results filed as inconclusive are left out. Activity calls are given as the source filed them. Unless noted, the call rests on the fitted dose curve; in most records, active means well fitted curve in the direction sought with a large enough effect in the repeat runs; inconclusive means weak or mixed curves; inactive means no such curve, though single readings can be large; an effect the other way counts as inactive or inconclusive.
# System: not listed separately
# Experiment: qHTS assay for identifying genotoxic compounds that show differential cytotoxicity against isogenic chicken DT40 cell lines with known DNA damage response pathways - Rad54/Ku70 mutant cell line (AID 743015); further: nearly all actives have a fitted effect of over 60% in size; further: potency means the concentration at half of the fitted maximal effect
# Details: DT40 Rad54/Ku70 mutant viability, CellTiter-Glo, 40 h; series mostly up to 66.8 µM; activity change, negative = cytotoxicity: at the top concentration
# On the % scale 0 is the no-effect control and ±100 the full control effect.
SMILES,"activity change, negative = cytotoxicity",Potency
O=CNNC=O,-1.05% [at 95.1 µM],–
Nc1ccn([C@H]2CS[C@@H](CO)O2)c(=O)n1,–,inactive
O=C(NS(=O)(=O)/C=C/c1ccccc1)c1ccc(F)cc1Cl,0.95%,–
CCCCC[C@H](O)/C=C/[C@H]1[C@H](O)CC(=O)[C@@H]1C/C=C\CCCC(=O)O,-2.6%,–
CCCCOC(=O)CCCCC(=O)OCCCC,-19.8%,–
FC(F)(F)C(F)(F)C(F)(F)C(F)(F)CCI,2.98% [at 30.7 µM],–
SCCc1cnccn1,-4.62%,–
CCCCCCCC(=O)OCCCCCC,4.78%,–
CCN(CC)C(=O)/C(C#N)=C/c1cc(O)c(O)c([N+](=O)[O-])c1,4.51%,–
c1ccc(CCCc2ccncc2)cc1,-8.25%,–
Nc1ccc(S(=O)(=O)NCc2ccccc2)cc1,10.3%,–
CC(C)(C)S,1.49% [at 95.1 µM],–
Nc1nc(-c2ccc([N+](=O)[O-])cc2)cs1,2.21% [at 95.1 µM],–
CCOC(=O)c1ccc(NC(=O)CN2CCCCC2)cc1,–,10.6 µM (active)
O=C(O)CCS,3.18% [at 95.1 µM],–

# System: not listed separately
# Experiment: qHTS assay to identify small molecule antagonists of the androgen receptor (AR) signaling pathway - cell viability counter screen (AID 743033; further: nearly all actives have a fitted effect of over 45% in size)
# Details: AR-bla HEK293 viability, CellTiter-Glo luminescence, 16 h; series mostly up to 58.5 µM; activity change, negative = cytotoxicity: at the top concentration
SMILES,"activity change, negative = cytotoxicity",Potency
O=CNNC=O,0.663% [at 78.9 µM],–
Nc1ccn([C@H]2CS[C@@H](CO)O2)c(=O)n1,–,inactive
CC(C)(C)NCC(O)COc1cccc2c1C[C@H](O)[C@H](O)C2 (stereo partly drawn),18.8% [at 27 µM],–
O=C(NS(=O)(=O)/C=C/c1ccccc1)c1ccc(F)cc1Cl,-1.38%,–
CC(C)C(=O)OCCOc1ccccc1,0.529%,–
Cc1ccc2c(c1)CCCN2,-1.42%,–
CCCCC[C@H](O)/C=C/[C@H]1[C@H](O)CC(=O)[C@@H]1C/C=C\CCCC(=O)O,-1.67%,–
CCCCOC(=O)CCCCC(=O)OCCCC,4.03%,–
CCCCCCCCCCCCCCCC(=O)OCC,-0.921%,–
O=C1[C@@H]2[C@H]3CC[C@H](C3)[C@@H]2C(=O)N1CCCCN1CCN(c2ncccn2)CC1,-5.98%,–
FC(F)(F)C(F)(F)C(F)(F)C(F)(F)CCI,5.47% [at 27 µM],–
SCCc1cnccn1,-6.2%,–
C=CC(=O)NC(C)C,3.07%,–
CCCCCCCC(=O)OCCCCCC,0.5%,–
COc1ccc(C)cc1,1.72%,–
CN=C(N)NC(=O)Nc1c(C)cccc1C,-2.82%,–
CC1=CC[C@@]23C[C@@H]1C(C)(C)[C@@H]2CC[C@H]3C,11%,–
CCN(CC)C(=O)/C(C#N)=C/c1cc(O)c(O)c([N+](=O)[O-])c1,18.2%,–
Cc1ccc(Cl)cc1N,-0.256% [at 78.9 µM],–
c1ccc(CCCc2ccncc2)cc1,-17.4%,–
C=CC(=O)O,–,inactive
O=[N+]([O-])c1ccc2ncccc2c1,-1.37%,–
O=c1[nH][nH]c(=O)c2cc([N+](=O)[O-])ccc12,-0.968% [at 78.9 µM],–
CC(C)(C)S,-1.05% [at 78.9 µM],–
COc1ccc(/C=C/C(=O)c2ccc(OC)cc2OC)cc1,-12.8%,–
Nc1nc(-c2ccc([N+](=O)[O-])cc2)cs1,-2.31% [at 78.9 µM],–
CC(C)Cc1ccc(CC(=O)O)cc1,-1.57%,–
CCOC(=O)c1ccc(NC(=O)CN2CCCCC2)cc1,2.6%,–
COC(CC(C)CCCC(C)(C)O)OC (stereo not drawn),0.138%,–
O=C(O)CCS,0.781% [at 78.9 µM],–

# Target: Androgen receptor (Homo sapiens) (UniProt P10275)
# Sequence (P10275 whole entry, looked up): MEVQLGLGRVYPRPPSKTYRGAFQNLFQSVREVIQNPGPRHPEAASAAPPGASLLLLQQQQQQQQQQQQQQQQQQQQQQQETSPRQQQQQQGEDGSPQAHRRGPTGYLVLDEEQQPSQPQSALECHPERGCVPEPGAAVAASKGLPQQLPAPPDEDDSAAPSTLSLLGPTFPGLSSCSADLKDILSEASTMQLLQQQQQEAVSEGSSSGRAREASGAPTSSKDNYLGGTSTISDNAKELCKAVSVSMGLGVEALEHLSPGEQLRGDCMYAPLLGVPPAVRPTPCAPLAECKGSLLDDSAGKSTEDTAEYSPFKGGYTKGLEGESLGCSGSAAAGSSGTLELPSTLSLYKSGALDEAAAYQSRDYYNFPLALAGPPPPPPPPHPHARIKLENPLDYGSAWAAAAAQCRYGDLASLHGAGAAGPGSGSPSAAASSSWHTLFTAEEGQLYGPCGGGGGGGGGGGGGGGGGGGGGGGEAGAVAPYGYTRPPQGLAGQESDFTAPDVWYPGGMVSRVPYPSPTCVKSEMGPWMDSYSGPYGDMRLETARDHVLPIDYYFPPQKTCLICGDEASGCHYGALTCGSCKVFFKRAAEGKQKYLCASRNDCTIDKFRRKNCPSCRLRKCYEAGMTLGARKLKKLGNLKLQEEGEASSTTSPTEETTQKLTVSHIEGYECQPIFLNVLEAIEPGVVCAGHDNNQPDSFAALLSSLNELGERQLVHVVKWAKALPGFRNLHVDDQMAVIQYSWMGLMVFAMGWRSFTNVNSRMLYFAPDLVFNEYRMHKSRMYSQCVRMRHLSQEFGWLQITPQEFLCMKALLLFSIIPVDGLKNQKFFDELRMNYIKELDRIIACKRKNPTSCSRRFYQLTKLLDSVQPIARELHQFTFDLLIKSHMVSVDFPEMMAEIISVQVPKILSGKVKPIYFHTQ
# Experiment: qHTS assay to identify small molecule agonists of the androgen receptor (AR) signaling pathway (AID 743036; active means well fitted activation curve with a large enough effect in the signal ratio in the repeat runs, with a control signal flat, not every such curve was filed as active; the % refers to the signal ratio)
# Details: HEK293 AR-UAS-bla GripTite, beta-lactamase FRET ratio, 16 h; series mostly up to 62.4 µM; activation: at the top concentration
# Summary of the method: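 AR-bla HEK293 cells, 2,000/well; 4 h preincubation 37C/5% CO2; compound (DMSO) 16 h at 37C; LiveBLAzer B/G FRET substrate 2 h RT; fluorescence intensity read-out.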
row,SMILES,activation [%]
1,CCCCCCCC(=O)OCCCCCC,-0.929
2,Nc1ccc(NC(=O)c2ccc(N)cc2)cc1,-10.4
3,CCOC(=O)c1ccc(NC(=O)CN2CCCCC2)cc1,-12.1

# Target: Androgen receptor (Homo sapiens) (UniProt P10275)
# Experiment: qHTS assay to identify small molecule agonists of the androgen receptor (AR) signaling pathway using the MDA cell line (AID 743040; further: nearly all actives have a fitted effect of over 20% in size)
# Details: MDA-kb2 AR-luc cells, MMTV luciferase, 16 h; series mostly up to 70.3 µM; activity change: at the top concentration
# Summary of the method: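 MDA-kb2 breast carcinoma cells carrying MMTV-luciferase (responsive to AR and GR), plated 5 h then treated 16 h with compounds at 37C, 0% CO2. Read-out was ONE-Glo luminescence after 30 min at room temperature.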
row,SMILES,activity change [%]
1,CCCCC[C@H](O)/C=C/[C@H]1[C@H](O)CC(=O)[C@@H]1C/C=C\CCCC(=O)O,0.65
2,CCCCCCCC(=O)OCCCCCC,2.6
3,Nc1ccc(NC(=O)c2ccc(N)cc2)cc1,3.77
4,CCN(CC)C(=O)/C(C#N)=C/c1cc(O)c(O)c([N+](=O)[O-])c1,2.37
5,CCOC(=O)c1ccc(NC(=O)CN2CCCCC2)cc1,2.52

# System: not listed separately
# Experiment: qHTS assay to identify small molecule antagonists of the androgen receptor (AR) signaling pathway using the MDA cell line - cell viability counter screen (AID 743041; further: nearly all actives have a fitted effect of over 45% in size)
# Details: MDA-kb2 viability, CellTiter-Fluor, 16 h, cells co-treated with R1881 androgen agonist; series mostly up to 70.3 µM; viability change, negative = cytotoxic: at the top concentration
# Summary of the method: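 MDA-kb2 AR-luc cells (MMTV-luciferase, AR/GR responsive) treated with compounds plus R1881 agonist for 16 h at 37C. CellTiter-Fluor added at 15.5 h; fluorescence read after 30 min in the same wells.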
SMILES,"viability change, negative = cytotoxic",Potency
O=CNNC=O,-0.62% [at 95 µM],–
Nc1ccn([C@H]2CS[C@@H](CO)O2)c(=O)n1,–,inactive
CC(C)(C)NCC(O)COc1cccc2c1C[C@H](O)[C@H](O)C2 (stereo partly drawn),7.1% [at 32.5 µM],–
O=C(NS(=O)(=O)/C=C/c1ccccc1)c1ccc(F)cc1Cl,-0.151%,–
CC(C)C(=O)OCCOc1ccccc1,4.66%,–
CCC(=O)OCc1ccc(OC)cc1,1.07%,–
Cc1ccc2c(c1)CCCN2,-0.817%,–
CCCCC[C@H](O)/C=C/[C@H]1[C@H](O)CC(=O)[C@@H]1C/C=C\CCCC(=O)O,-3.09%,–
CCCCOC(=O)CCCCC(=O)OCCCC,-3.13%,–
CCCCCCCCCCCCCCCC(=O)OCC,4.91%,–
O=C1[C@@H]2[C@H]3CC[C@H](C3)[C@@H]2C(=O)N1CCCCN1CCN(c2ncccn2)CC1,1.42%,–
FC(F)(F)C(F)(F)C(F)(F)C(F)(F)CCI,3.93% [at 32.5 µM],–
SCCc1cnccn1,-4.99%,–
C=CC(=O)NC(C)C,-0.815%,–
CCCCCCCC(=O)OCCCCCC,0.543%,–
Nc1ccc(NC(=O)c2ccc(N)cc2)cc1,0.651%,–
COc1ccc(C)cc1,-7.74%,–
CN=C(N)NC(=O)Nc1c(C)cccc1C,21.6%,–

SMILES,"viability change, negative = cytotoxic",Potency
CC1=CC[C@@]23C[C@@H]1C(C)(C)[C@@H]2CC[C@H]3C,-0.795%,–
CCN(CC)C(=O)/C(C#N)=C/c1cc(O)c(O)c([N+](=O)[O-])c1,-19.4%,–
Cc1ccc(Cl)cc1N,-1.6% [at 95 µM],–
c1ccc(CCCc2ccncc2)cc1,5.23%,–
C=CC(=O)O,–,inactive
CCN(CC)CCOc1ccccc1C(=O)CCc1ccccc1,-3.54%,–
O=[N+]([O-])c1ccc2ncccc2c1,-2.75%,–
CCCCCCOC(=O)CCCCC,6%,–
O=c1[nH][nH]c(=O)c2cc([N+](=O)[O-])ccc12,-18.5% [at 95 µM],–
CCCCCCCC(=O)Oc1c(Br)cc(C#N)cc1Br,0.0741%,–
COc1ccc(/C=C/C(=O)c2ccc(OC)cc2OC)cc1,-19.5%,–
Nc1nc(-c2ccc([N+](=O)[O-])cc2)cs1,0.828% [at 95 µM],–
CC(C)Cc1ccc(CC(=O)O)cc1,-8.21%,–
O=c1[nH]c2cc(C(F)(F)F)c(N3CCOCC3)cc2n(CP(=O)(O)O)c1=O,-1.15%,–
CCOC(=O)c1ccc(NC(=O)CN2CCCCC2)cc1,-9.34%,–
COC(CC(C)CCCC(C)(C)O)OC (stereo not drawn),1.31%,–
O=C(O)CCS,1.08% [at 95 µM],–
